# Bioassay records from PubChem.
# HP1b chromo inh – HTS for Inhibitors of HP1-beta Chromodomain Interactions with Methylated Histone Tails; Potency, µM (top dose mostly 114 µM), inactives show top-dose activity change, negative = inhibition, hits mostly inhibitors; Chromobox protein homolog 1 (Homo sapiens), P83916; AID 540317, 2011; actives 0.56% (n = 390,000); AlphaScreen HP1-beta / biotin-H3K9me3 peptide binding; also: nearly all actives have a fitted effect of over 70% in size
#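 Compound inhibition of the preformed complex between 50 nM HP1-beta and 50 nM biotinylated H3K9me3 peptide was read by AlphaScreen. Buffer was PBS pH 7.4 with 0.01% Tween-20. Incubations ran 30 min at room temperature, with 10 ug/mL donor/acceptor beads.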
# G9a inh – qHTS Assay for Inhibitors of Histone Lysine Methyltransferase G9a. Histone-lysine N-methyltransferase EHMT2 (Homo sapiens), Q96KQ7. G9a H3K9 monomethylation, AlphaScreen, 2 h. Potency, µM (doses to about 102 µM), for the others: at the top dose activity, negative = inhibition, hits mostly inhibitors. actives 8.8% (n = 350,000). AID 504332, 2011; also: % is scaled to controls: 0 for no effect and ±100 for the full control effect; nearly all actives have a fitted effect of over 75% in size
#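 Methyltransferase reactions run at room temperature for 2 h (20 nM enzyme, 500 nM biotin-H3K9 peptide, 20 uM SAM) after a 15 min compound preincubation; product detected by AlphaScreen beads and anti-H3K9me1 antibody.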
# JMJD2A Tudor – qHTS Assay for Inhibitors of JMJD2A-Tudor Domain; AlphaScreen JMJD2A-Tudor / H3K4me3 peptide binding; actives 4.4% (n = 390,000); Potency, µM (top dose mostly 114 µM), for the others: at the highest dose activity change, negative = inhibition, hits mostly inhibitors; also: % is scaled to controls: 0 for no effect and ±100 for the full control effect; nearly all actives have a fitted effect of over 50% in size
# BAZ2B block – qHTS Assay for Inhibitors of BAZ2B | Bromodomain adjacent to zinc finger domain protein 2B (Homo sapiens), Q9UIF8 | AlphaScreen BAZ2B-H3K14Ac peptide displacement | Potency, µM (doses to about 114 µM), without a hit: at the top dose activity change, negative = inhibition, hits mostly inhibitors | actives 4.4% (n = 360,000) | AID 504333, 2011; also: % is scaled to controls: 0 for no effect and ±100 for the full control effect; nearly all actives have a fitted effect of over 60% in size
#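 BAZ2B (50 nM) with biotin-H3(5-23)K14Ac peptide (50 nM) in PBS pH 7.4, 0.01% Tween-20, preformed 30 min, then compound 30 min at room temperature; top concentration 110uM. AlphaScreen streptavidin donor/nickel chelate acceptor beads (10 ug/mL final), 20 min dark, signal read.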
# Sfp PPTase inh – qHTS Assay for Inhibitors of Bacillus subtilis Sfp phosphopantetheinyl transferase (PPTase); 4'-phosphopantetheinyl transferase ffp (Bacillus subtilis), Q9F4F7; Biochemical Sfp PPTase activity, qHTS; Potency, µM, without a hit: largest response in the series, negative = inhibition, most hits filed as inhibitors; actives 3.5% (n = 310,000);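 also: the enzyme is Sfp with the accession as filed and its product quenches rhodamine fluorescence; 0% = enzyme reaction without inhibitor and -100% = no enzyme wells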
#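 With Hepes-Na pH 7.6 buffer containing 10 mM MgCl2, Sfp (15 nM) modified BHQ-2-YbbR (12.5 uM) using rhodamine-CoA (5 uM). Two reads 30 minutes apart at 525/598 nm yielded each well's rate.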
# * = called active by the depositor; ? = inconclusive; nt = no result shown; [ ] = remark or other dose. A selection: hits, their analogues and other compounds. The true share with any hit is near 12%. Calls follow the shape of the dose curve; as a rule, active = well fitted curve in the direction sought with a large enough effect; inconclusive = small, poorly fitted or top-dose-only effect, or another doubt; inactive = no such curve, though single readings can be large; an effect the other way counts as inactive or inconclusive. Potency is read from the fitted curve at half-maximal effect.
SMILES,HP1b chromo inh,G9a inh,JMJD2A Tudor,BAZ2B block,Sfp PPTase inh
Cc1ccc(C(c2nnnn2Cc2cccs2)N2CCN(C(=O)c3ccco3)CC2)cc1 (centres undefined),22.1%,39.8µM*,?,?,-23.3%
O=C(CNS(=O)(=O)c1ccccc1)OCC(=O)c1ccc([N+](=O)[O-])cc1,37.4%,7.08µM*,?,-25.8%,79.4µM*
Nc1cc(-c2ccco2)no1,49.9%,-4.7%[59 µM],-8.2%,10.9%,?
COCCn1c(C)cc(C(=O)COC(=O)c2cncc(Br)c2)c1C,-0.6%,?,-19.4%,?,-8.9%
CCc1ccc(N/C(=N/c2nc(C)cc(C)n2)NC(C)=O)cc1,28.2%,13.5%,-1.8%,2.3%,-3.0%
COc1ccc(CN(C(=O)/C=C/c2ccco2)C2CCS(=O)(=O)C2)cc1 (centres undefined),3.1%,50.1µM*,?,50.1µM*,14.1µM*
Oc1ccc(Cl)cc1CNc1cccc2cccnc12,14.4%,-17.3%,?,?,-21.4%
Cc1ccc2[nH]c(=O)c3cc(C(=O)NC(C)C)sc3c2c1,35.6%[57 µM],-5.1%,31.6µM*,-16.8%,-0.9%
CCN(CC)CCNC(=O)c1[nH]c2ccc(OCc3ccccc3)cc2c1C,?,50.1µM*,?,?,?
CCOc1ccc(C2c3[nH]c4ccccc4c3C[C@H]3C(=O)N(C4CCN(Cc5ccccc5)CC4)CC(=O)N23)cc1OC (some centres undefined),13.2%,?,?,?,-7.7%
Cn1c(CS/C(N)=N/N=C/c2ccccc2)c(Br)c(=O)n1-c1ccccc1,-5.9%,35.5µM*,50.1µM*,?,44.7µM*
Cc1ccc(NCCc2ccc(C)nc2)cc1,-7.8%,50.1µM*,-34.2%,-19.1%,10.7%
CS(=O)(=O)c1ccc(NC(=O)CN2C(=O)C3CCCCC3C2=O)cc1 (centres undefined),?,18.5%,-21.5%,-4.2%,14.9%
Cc1ccc2cc(C(c3nnnn3C(C)(C)C)N3CCCC3)c(=O)[nH]c2c1C (centres undefined),nt,31.6µM*,nt,-29.4%,44.7µM*
CCCc1sc(N/N=C/c2ccccn2)nc1-c1ccc(F)cc1,-19.7%,-45.8%[59 µM],44.7µM*,?,-10.0%
O=C(Nc1ccc(F)cc1)c1csc(Cc2ccccc2)n1,24.2%,107.4%,3.8%,68.5%,-6.8%
N#Cc1c(NC(=O)COC(=O)c2nccnc2N)sc2c1CCCC2,0.3%,44.7µM*,25.1µM*,79.4µM*,nt
CC1=CC(c2ccccc2)n2nc(N3C(=O)CCC3=O)nc2N1 (centres undefined),35.3%,20µM*,79.4µM*,?,-7.6%
CCCCn1c(SCC(=O)NCc2ccco2)nc2c(sc3ccccc32)c1=O,13.5%,-14.1%,-23.0%,15.1%,?
O=C(NCCCCc1ccccc1)C12CN(Cc3ccccc3)CC1C(c1ccc([N+](=O)[O-])cc1)=NO2 (centres undefined),13.7%,?,?,15.1%,28.2µM*
COC(=O)C(Cc1ccc(O)cc1)NC(=O)CCOc1ccc(OC)cc1 (centres undefined),38.1%,12.8%[59 µM],-10.5%,-5.3%,23.6%
Cc1ccc(CCNC(=O)C2CCN(S(=O)(=O)c3ccc4c(c3)oc(=O)n4C)CC2)cc1,30.6%,-1.1%,-13.2%,-10.6%,12.3%
COc1ccccc1NC(=O)COC(=O)c1cc2c(s1)CCC2,?,44.7µM*,50.1µM*,56.2µM*,nt
COc1cccc(OCC(=O)N2CCC3(CC2)CC(=O)c2ccccc2O3)c1,30.8%,-9.7%[0.501 µM],-6.2%,-2.1%,nt
CCCCCCNC(=O)CC(NS(=O)(=O)c1ccc(NC(C)=O)cc1)C(C)C (centres undefined),44.0%,39.8µM*,-2.9%,1.6%,8.9%
Cc1c(Br)c([N+](=O)[O-])nn1CCCC(=O)Nc1sc2c(c1C#N)CCC2,?,?,50.1µM*,?,22.4µM*
Cc1cc(C)nc(/N=C(\NC(=O)C(C)(C)C)Nc2ccc(F)cc2)n1,26.9%,44.7µM*,3.5%,-3.4%,-26.4%
